# This is one part of a sample in which the strongest signals are shown more often than they occur.
# B1: PLU (Photorhabdus luminiscence) (protein)
# chain: HHHHHHENLYFQSSIVFASIDPRSNPLQTSSQNYVDIPGLKLDVSKYSNSPCLTALITLNIPTPYASGNNFPGGNFAIVTDQGEQLAYGGFTYSSKIPENSGRMPFTLVARYSLASNVSTIKAQWSNIRGSTVHIDSYASISAVIQCNQLV
# Assays:
# Assay in all cases: glycan array binding signal (z-score within array); higher = stronger binding
# Details in all cases: glycan notation: IUPAC condensed, linker removed
# [1] = molecular target: Fuc(a1-2)Gal(b1-3)GalNAc(b1-3)Gal(a1-4)Gal(b1-4)Glc
# How it was run: (§1)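 The Consortium for Functional Glycomics database supplied 3228 glycan arrays, of which those lacking an available protein sequence were dropped. The binding signal, a within-array Z-score, was averaged across arrays of the same protein sequence and across linkers. Negative scores can be read as non-binding.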
# [2] = molecular target: Fuc(a1-2)Gal(b1-3)[Fuc(a1-4)]GlcNAc
# How it was run: as §1
# [3] = molecular target: Fuc(a1-2)Gal(b1-4)[Fuc(a1-3)]GlcNAc
# How it was run: as §1
# [4] = molecular target: Fuc(a1-2)Gal(b1-4)[Fuc(a1-3)]GlcNAc(b1-2)Man(a1-3)[Fuc(a1-2)Gal(b1-4)[Fuc(a1-3)]GlcNAc(b1-2)Man(a1-6)]Man(b1-4)GlcNAc(b1-4)[Fuc(a1-6)]GlcNAc
# How it was run: as §1
# [5] = molecular target: Fuc(a1-2)Gal(b1-4)[Fuc(a1-3)]GlcNAc(b1-3)Gal(b1-4)[Fuc(a1-3)]GlcNAc
# How it was run: as §1
# [6] = molecular target: Fuc(a1-2)Gal(b1-4)[Fuc(a1-3)]GlcNAc(b1-3)Gal(b1-4)[Fuc(a1-3)]GlcNAc(b1-3)Gal(b1-4)[Fuc(a1-3)]GlcNAc
# How it was run: as §1
# [7] = molecular target: Fuc(a1-2)[Gal(a1-3)]Gal(b1-3)GlcNAc
# How it was run: as §1
# [8] = molecular target: Fuc(a1-2)[Gal(a1-3)]Gal(b1-4)Glc
# How it was run: as §1
# [9] = molecular target: Fuc(a1-2)[Gal(a1-3)]Gal(b1-4)GlcNAc
# How it was run: as §1
# [10] = molecular target: Fuc(a1-2)[Gal(a1-3)]Gal(b1-4)GlcNAc(b1-2)Man(a1-3)[Fuc(a1-2)[Gal(a1-3)]Gal(b1-4)GlcNAc(b1-2)Man(a1-6)]Man(b1-4)GlcNAc(b1-4)GlcNAc
# How it was run: as §1
# [11] = molecular target: Fuc(a1-2)[Gal(a1-3)]Gal(b1-4)[Fuc(a1-3)]GlcNAc
# How it was run: as §1
# [12] = molecular target: Fuc(a1-2)[GalNAc(a1-3)]Gal(b1-3)GalNAc(b1-3)Gal(a1-4)Gal(b1-4)Glc
# How it was run: as §1
# [13] = molecular target: Fuc(a1-2)[GalNAc(a1-3)]Gal(b1-4)GlcNAc(b1-2)Man
# How it was run: as §1
# [14] = molecular target: Fuc(a1-2)[GalNAc(a1-3)]Gal(b1-4)GlcNAc(b1-3)Gal(b1-4)GlcNAc
# How it was run: as §1
# [15] = molecular target: Fuc(a1-4)GlcNAc
# How it was run: as §1
# [16] = molecular target: Fuc(b1-3)GlcNAc
# How it was run: as §1
# [17] = molecular target: Gal(a1-3)Gal(b1-3)GlcNAc(b1-6)GalNAc
# How it was run: as §1
# [18] = molecular target: Gal(a1-3)Gal(b1-4)Glc
# How it was run: as §1
# [19] = molecular target: Gal(a1-3)Gal(b1-4)GlcNAc
# How it was run: as §1
# [20] = molecular target: Gal(a1-3)Gal(b1-4)[Fuc(a1-3)]GlcNAc
# How it was run: as §1
# [21] = molecular target: Gal(a1-4)Gal(b1-4)GlcNAc(b1-2)Man(a1-3)[Gal(a1-4)Gal(b1-4)GlcNAc(b1-2)Man(a1-6)]Man(b1-4)GlcNAc(b1-4)GlcNAc
# How it was run: as §1
# [22] = molecular target: Gal(b1-3)[Neu5Ac(b2-6)]GalNAc
# How it was run: as §1
# [23] = molecular target: Gal(b1-4)Gal
# How it was run: as §1
# [24] = molecular target: Gal(b1-4)GlcNAc(b1-2)Man(a1-3)Man(b1-4)GlcNAc(b1-4)GlcNAc
# How it was run: as §1
# [25] = molecular target: Gal(b1-4)GlcNAc(b1-3)Gal(b1-4)GlcNAc(b1-3)Gal(b1-4)GlcNAc(b1-3)Gal(b1-4)GlcNAc(b1-3)Gal(b1-4)GlcNAc(b1-2)Man(a1-3)[Gal(b1-4)GlcNAc(b1-3)Gal(b1-4)GlcNAc(b1-3)Gal(b1-4)GlcNAc(b1-3)Gal(b1-4)GlcNAc(b1-3)Gal(b1-4)GlcNAc(b1-2)Man(a1-6)]Man(b1-4)GlcNAc(b1-4)[Fuc(a1-6)]GlcNAc
# How it was run: as §1
# [26] = molecular target: Gal(b1-4)GlcNAc(b1-3)[GlcNAc(b1-6)]Gal(b1-4)GlcNAc
# How it was run: as §1
# [27] = molecular target: Gal(b1-4)GlcNAc(b1-6)GalNAc
# How it was run: as §1
# [28] = molecular target: GalNAc(b1-3)Gal
# How it was run: as §1
# [29] = molecular target: GalNAc(b1-6)GalNAc
# How it was run: as §1
# [30] = molecular target: Glc(a1-6)Glc(a1-6)Glc
# How it was run: as §1
# [31] = molecular target: GlcNAc(a1-4)Gal(b1-4)GalNAc
# How it was run: as §1
# [32] = molecular target: GlcNAc(b1-3)Gal(b1-4)GlcNAc(b1-2)Man(a1-3)[GlcNAc(b1-3)Gal(b1-4)GlcNAc(b1-2)Man(a1-6)]Man(b1-4)GlcNAc(b1-4)GlcNAc
# How it was run: as §1
# [33] = molecular target: GlcNAc(b1-4)Gal(b1-4)GlcNAc
# How it was run: as §1
# [34] = molecular target: GlcNAc(b1-4)GlcNAc(b1-4)GlcNAc
# How it was run: as §1
# [35] = molecular target: Kdn(a2-3)Gal(b1-4)GlcNAc
# How it was run: as §1
# [36] = molecular target: Man(a1-3)[Man(a1-6)]Man(a1-6)[Man(a1-3)]Man
# How it was run: as §1
# [37] = molecular target: Neu5Ac(a2-3)Gal(b1-3)GalNAc(b1-3)Gal(a1-4)Gal(b1-4)Glc
# How it was run: as §1
# [38] = molecular target: Neu5Ac(a2-3)Gal(b1-3)GlcNAc6S
# How it was run: as §1
# [39] = molecular target: Neu5Ac(a2-3)Gal(b1-3)[Neu5Ac(a2-6)]GalNAc
# How it was run: as §1
# [40] = molecular target: Neu5Ac(a2-3)Gal(b1-4)GlcNAc(b1-2)Man(a1-3)[GlcNAc(b1-4)][Neu5Ac(a2-3)Gal(b1-4)GlcNAc(b1-2)Man(a1-6)]Man(b1-4)GlcNAc(b1-4)GlcNAc
# How it was run: as §1
# [41] = molecular target: Neu5Ac(a2-3)Gal(b1-4)GlcNAc(b1-3)Gal(b1-4)GlcNAc
# How it was run: as §1
# [42] = molecular target: Neu5Ac(a2-3)Gal(b1-4)GlcNAc(b1-6)[Gal(b1-3)]GalNAc
# How it was run: as §1
# [43] = molecular target: Neu5Ac(a2-3)Gal(b1-4)GlcNAc(b1-6)[Neu5Ac(a2-3)Gal(b1-3)]GalNAc
# How it was run: as §1
# [44] = molecular target: Neu5Ac(a2-3)[GalNAc(b1-4)]Gal(b1-4)Glc
# How it was run: as §1
# [45] = molecular target: Neu5Ac(a2-3)[Neu5Ac(a2-6)]GalNAc
# How it was run: as §1
# [46] = molecular target: Neu5Ac(a2-6)Gal(b1-4)GlcNAc(b1-2)[Neu5Ac(a2-6)Gal(b1-4)GlcNAc(b1-4)]Man(a1-3)[GlcNAc(b1-4)][Neu5Ac(a2-6)Gal(b1-4)GlcNAc(b1-4)Man(a1-6)]Man(b1-4)GlcNAc(b1-4)GlcNAc
# How it was run: as §1
# [47] = molecular target: Neu5Ac(a2-6)Gal(b1-4)GlcNAc(b1-6)GalNAc
# How it was run: as §1
# [48] = molecular target: Neu5Gc(a2-8)Neu5Ac(a2-3)Gal(b1-4)GlcNAc
# How it was run: as §1
binder,measurement,setting,value
B1,glycan array binding signal (z-score),[1],-0.183
same,glycan array binding signal (z-score),[2],5.25
same,glycan array binding signal (z-score),[3],3.55
same,glycan array binding signal (z-score),[4],0.621
same,glycan array binding signal (z-score),[5],3.58
same,glycan array binding signal (z-score),[6],5.21
same,glycan array binding signal (z-score),[7],4.43
same,glycan array binding signal (z-score),[8],3.43
same,glycan array binding signal (z-score),[9],3.83
same,glycan array binding signal (z-score),[10],3.78
same,glycan array binding signal (z-score),[11],5.59
same,glycan array binding signal (z-score),[12],-0.33
same,glycan array binding signal (z-score),[13],3.66
same,glycan array binding signal (z-score),[14],11.7
same,glycan array binding signal (z-score),[15],0.546
same,glycan array binding signal (z-score),[16],-0.329
same,glycan array binding signal (z-score),[17],-0.253
same,glycan array binding signal (z-score),[18],-0.284
same,glycan array binding signal (z-score),[19],-0.298
same,glycan array binding signal (z-score),[20],-0.21
same,glycan array binding signal (z-score),[21],-0.137
same,glycan array binding signal (z-score),[22],-0.298
same,glycan array binding signal (z-score),[23],-0.25
same,glycan array binding signal (z-score),[24],-0.227
same,glycan array binding signal (z-score),[25],-0.211
same,glycan array binding signal (z-score),[26],-0.329
same,glycan array binding signal (z-score),[27],-0.243
same,glycan array binding signal (z-score),[28],-0.24
same,glycan array binding signal (z-score),[29],-0.216
same,glycan array binding signal (z-score),[30],-0.299
same,glycan array binding signal (z-score),[31],-0.301
same,glycan array binding signal (z-score),[32],-0.212
same,glycan array binding signal (z-score),[33],-0.134
same,glycan array binding signal (z-score),[34],-0.336
same,glycan array binding signal (z-score),[35],-0.224
same,glycan array binding signal (z-score),[36],-0.093
same,glycan array binding signal (z-score),[37],-0.254
same,glycan array binding signal (z-score),[38],-0.277
same,glycan array binding signal (z-score),[39],-0.203
same,glycan array binding signal (z-score),[40],-0.251
same,glycan array binding signal (z-score),[41],-0.256
same,glycan array binding signal (z-score),[42],-0.144
same,glycan array binding signal (z-score),[43],-0.34
same,glycan array binding signal (z-score),[44],-0.324
same,glycan array binding signal (z-score),[45],-0.281
same,glycan array binding signal (z-score),[46],-0.267
same,glycan array binding signal (z-score),[47],-0.292
same,glycan array binding signal (z-score),[48],-0.285

# Source: the supplement of paper PMC8728848
